High-throughput results as filed in PubChem BioAssay.
Most compounds without a hit are left out; they make up all but 4.5% or so of the library.
PrPC TRFRET: reduces human prion protein on the cell surface; P04156; cell surface PrPC, TR-FRET read-out; inhibition, % at 13.8 µM; 370,000 compounds, 0.43% hits; in the data active means inhibition above about 24%; further: 0% = median of the test wells and 100% = reference compound wells
GDH-TPI counter: inhibits GDH-TPI coupling enzymes, artifact for Mtb FBA screen; AID 588335; inhibition, % at 4.8 µM; 360,000 compounds, 1.2% hits; GDH-TPI coupled enzyme counterscreen, NADH absorbance; in the data active means inhibition above about 30%;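 further: 0% = DMSO wells and 100% = wells lacking the enzyme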
FBA Mtb inh: inhibitors of M. tuberculosis fructose-bisphosphate aldolase | purified M. tuberculosis FBA, fluorescence read-out | 360,000 compounds, 2.3% hits | P9WQA3 | inhibition, % at 1 µM; in the data active means inhibition above about 27%;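 further: 0% = vehicle and 100% = reference inhibitor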
Target sequence (P9WQA3 whole entry, looked up): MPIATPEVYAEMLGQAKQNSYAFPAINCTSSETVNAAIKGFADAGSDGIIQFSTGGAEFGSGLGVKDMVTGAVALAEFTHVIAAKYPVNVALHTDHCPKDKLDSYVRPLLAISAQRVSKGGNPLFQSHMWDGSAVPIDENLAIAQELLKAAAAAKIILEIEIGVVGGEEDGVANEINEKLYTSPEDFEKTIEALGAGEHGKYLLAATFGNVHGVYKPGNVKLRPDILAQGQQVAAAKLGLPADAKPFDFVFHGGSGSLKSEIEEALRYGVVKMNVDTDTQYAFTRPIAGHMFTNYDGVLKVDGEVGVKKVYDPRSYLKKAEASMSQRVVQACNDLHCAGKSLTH
PrP 5UTR inh: suppresses PrP 5' UTR mRNA reporter expression | cell-based PrP 5' UTR mRNA reporter, plate reader | inhibition, % (test concentration not listed) | 340,000 compounds, 0.35% hits | AID 488862; in the data active means inhibition above about 52%; further: 0 = median of the neutral control wells
BJeLR viability: kills HRASV12-expressing BJeLR cells. BJeLR (HRASV12) viability, CellTiter-Glo ATP luminescence, 48 h. inhibition, % (test concentration not listed). 300,000 compounds, 0.17% hits; in the data active means inhibition above about 50%; inconclusive means no clear call, values can overlap the other calls
PfHsp40 yeast: rescue of PfHsp40-mediated yeast toxicity. growth rescue, % at 12.5 µM. AID 504582. 340,000 compounds, 0.68% hits. S. cerevisiae expressing PfHsp40, growth rescue, ATP luminescence; in the data active means growth rescue above about 28%, passing the limit was not always enough; inconclusive means no clear call, values can overlap the other calls;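 further: yeast W303a lacking pdr1 and pdr3 grown in galactose medium; growth measured after three days at 30 °C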
Numbers without * were called inactive; ? = inconclusive; / = no result shown; + = active, no number.

SMILES | PrPC TRFRET | GDH-TPI counter | FBA Mtb inh | PrP 5UTR inh | BJeLR viability | PfHsp40 yeast
CCOC(=O)c1ccc(NC(=O)CSc2nnc(SCc3cccc4ccccc34)s2)cc1 | 4 | / | / | / | / | /
COc1ccccc1OCc1nnc(SCC(=O)Nc2nnc(C3CC3)s2)n1C | 1 | -1 | 175* | -20 | -8 | 0
CCn1cc(/C=C(\NC(=O)c2ccccc2OC)C(=O)N2CCOCC2)c2ccccc21 | -3 | 28 | -1 | / | / | /
CN(C)CCNC(=O)c1onc(CSc2ccc(F)c(F)c2)c1C(=O)NCCN(C)C | -3 | 16 | 5 | 8 | 3 | -1
CN(C)C=Nc1ccc(Cl)c(Cl)c1 | 4 | 2 | 1 | 7 | 2 | -1
Cc1ccccc1-n1c(O)c(C=Nc2ccc(N(C)C)cc2)c(=O)[nH]c1=O | -8 | 43* | -9 | -20 | -3 | -2
CCCc1cc(Nc2c(C)n(C)n(-c3ccccc3)c2=O)n2c(nc3ccccc32)c1C#N | -1 | 13 | 8 | 10 | 1 | -1
CCOC(=O)[C@@H]1[C@H]2COc3cc(OC)ccc3[C@H]2N2C(=O)N(c3ccc(C(F)(F)F)cc3)C(=O)[C@]12C | 6 | 4 | 2 | -3 | / | 193*
COc1ccc(CNc2nc3nc(C)cc(C)n3n2)cc1OC | 1 | 13 | -2 | -15 | 4 | -1
COCCCNC(=O)C[C@H]1C[C@@]2(C(=O)OC)C(=C[C@H](COCc3ccccc3)O[C@@H]2C)N(Cc2ccc(Cl)cc2Cl)C1=O | -5 | / | / | / | / | /
CCn1nc2cc(C(=O)NCc3cc(C(F)(F)F)cc(C(F)(F)F)c3)ccc2c1OC | 15 | 1 | 39* | -7 | -10 | 0
COc1ccccc1NC(=O)C(=O)NCCC1CCCCN1S(=O)(=O)c1cccs1 (stereo unspecified) | -5 | 2 | 1 | -17 | -4 | 1
CCCC1CCC2(CC1)CCC2OC(=O)Nc1cccc(C(F)(F)F)c1 (stereo unspecified) | 0 | / | / | / | / | /
COc1ccccc1/C=C/C=N/NC(=O)c1cccs1 | -11 | 45* | 0 | -70 | -10 | -1
COc1ccc2c(C)c(C(=O)NCC(C)O)oc2c1OC (stereo unspecified) | 6 | 3 | 138* | -4 | 13 | -1
COc1cccc(NC(=O)C2CCC(CNS(=O)(=O)c3cccs3)CC2)c1 (stereo unspecified) | 7 | 1 | 4 | -10 | 5 | -1
COc1ccc(CN(CC#Cc2ccc(C)cc2)C(N)=NC(=O)CCc2ccccc2)c(OC)c1 | 1 | / | / | / | / | /
CC1(C)Cc2c(cnn2-c2cccc(F)c2)C(NC(=O)CN2CCCC2=O)C1 (stereo unspecified) | -2 | -6 | 2 | -29 | 0 | 0
O=C(C=Cc1ccccc1)c1cccs1 | 0 | 34* | -5 | -53 | / | 0
CCCNC(=O)c1ccc2c(=O)c(O)c(-c3ccc(F)cc3)[nH]c2c1 | / | 5 | 1 | -4 | -13 | 199*
O=C1C(NC(=O)N2c3ccccc3C=Cc3ccccc32)CCCCN1Cc1cccc(Cl)c1 (stereo unspecified) | -4 | / | / | / | / | /
CN1C/C(=C/c2ccncc2)C(=O)/C(=C/c2ccncc2)C1 | -13 | -4 | -1 | -16 | 72* | -2
CC(C)CNS(=O)(=O)/C=C/c1ccc(F)cc1CNC(=O)OC(C)(C)C | 4 | / | / | / | / | /
CCOC(=O)CN1N=C(/C=C/c2ccc(OCC)cc2)CCC1=O | -9 | 34* | -6 | -28 | -7 | -1
Cc1ccc(-c2cc(C(=O)O)c3ccccc3n2)s1 | -2 | 15 | + | -17 | 5 | -2
SMILES | PrPC TRFRET | GDH-TPI counter | FBA Mtb inh | PrP 5UTR inh | BJeLR viability | PfHsp40 yeast
O=S(=O)(O)c1ccc(N=Nc2ccccc2)cc1 | -16 | 14 | -5 | -19 | 5 | -1
CCc1nnc(NC(=O)CCC(=O)N2CCN(Cc3cc(F)ccc3OC)CC2)s1 | 4 | 2 | -1 | -13 | 2 | 1
CCOc1ccc(C(=O)Nc2nnc(C3=COCCO3)o2)cc1 | 5 | 0 | 0 | -8 | -6 | 1
COc1ccc(C=C2NC(=O)NC2=O)cc1O | -13 | 43* | -2 | / | / | /
CC(C)Nc1ccc(Nc2ccnc3cc4ccccc4cc23)cc1 | -4 | -1 | -2 | -22 | 44 | -1
CCCCN(CC)CCCNC(=O)c1cc2c(-c3ccc(OC)c(OC)c3)nn(C)c2s1 | -9 | 11 | 3 | -14 | 1 | 0
COP(=O)(OC)c1nc(-c2cccc3ccccc23)oc1NCCc1ccccc1 | 4 | 14 | + | -11 | -7 | 1
COC(=O)[C@]12C[C@H](CC(=O)N3CCCC3)C(=O)N(Cc3ccc(Cl)cc3Cl)C1=C[C@H](C(C)C)O[C@@H]2C1CC1 | 22 | / | / | / | / | /
O=C(OC12CCCN(C1)/C(=C/c1ccc(Cl)cc1)C2)c1ccccc1 (stereo unspecified) | 7 | / | / | / | / | /
CC(=O)Cn1c2ccccc2n2nc(CCC(=O)O)c(=O)nc12 | -3 | 4 | 26 | -32 | -6 | 0
Cc1cc(C)c(S(=O)(=O)N2CCN(c3ccccn3)CC2)c(C)c1 | 7 | -1 | 5 | -20 | / | 53*
O=C1OC(/C=C/c2ccccc2)=NC/1=C/C=C/c1ccccc1 | -6 | 32* | 0 | -17 | -12 | -1
CCOC(=O)COc1ccc2cc(C(=O)OCC)c(=O)oc2c1 | -16 | 38* | 184* | 1 | -9 | 5
COC(=O)C(C)SC1=N/C(=C/c2ccc(-n3cncn3)cc2)C(=O)N1 (stereo unspecified) | -11 | 43* | 0 | -23 | 3 | 0
Cc1ccc(Cn2cc(CN3[C@@H](CC(C)C)COc4cccc(F)c4S3(=O)=O)nn2)cc1 | -10 | / | / | / | / | /
CCN(CC)CCCNC(=O)c1cn(C(C)c2ccccc2)nn1 (stereo unspecified) | -6 | / | / | / | / | /
Cn1cc(C2(c3c[nH]c4ccccc34)CCN(C(=O)OC(C)(C)C)CC2)c2ccccc21 | 1 | / | / | / | / | /
CCOC(=O)c1[nH]c2cc3c(cc2c1NC(=O)CN1CCN(CCO)CC1)OCO3 | -7 | 46* | 130* | -17 | -5 | 0
CN1CCCCc2c1nc1ccccc1c2N (tested in a mixture with another compound) | 6 | 9 | 11 | 12 | -5 | 0
COc1ccc(/C=C2\CC3(OC(=O)c4ccco4)CCCN2C3)cc1 (stereo unspecified) | -15 | / | / | / | / | /
CCCn1c2c(c(O)c(C(=O)Nc3ncccc3O)c1=O)CCCC2 | 3 | 34* | 0 | -12 | 2 | 3
Cc1nc2ccc(C(=O)N3c4ccccc4N=C(c4ccc(C(F)(F)F)cc4)C3C(=O)NC(C)(C)C)cc2[nH]1 (stereo unspecified) | -6 | / | / | / | / | /
C/C(=N\NC(=O)CC#N)c1cc2ccccc2oc1=O | 1 | 6 | -1 | -12 | -8 | -2
Cc1cccn2c(=O)c3cc(S(=O)(=O)c4ccc(Br)cc4)c(=N)n(C4CCCCC4)c3nc12 | 3 | -2 | 1 | -9 | -13 | -1
CNc1cncc(-c2cccc(C(=O)N(C)C)c2)n1 | -9 | 19 | + | / | / | /
O=C(c1cnc2ccccc2n1)N1CCN(c2ccc(C(F)(F)F)cn2)CC1 | -3 | 31* | -4 | -19 | 0 | 0
O=C(Nc1cc(Oc2ccc(Cl)cc2)cc([N+](=O)[O-])c1)c1ccco1 | -2 | 9 | -1 | -18 | -5 | 352*
